Measurements published in the supplement of paper PMC9694430.

What was measured:
Test in all cases: thermal shift delta Tm vs DMSO control; higher = stronger stabilization (binding)
Conditions in all cases: 12.5 µM; protein concentration 2 µM
[1] = test system: LOC_OS02G45750-cb003
Outline: (§1)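 The melting temperature shift given here is a triplicate mean, measured against protein that received only DMSO. Melting temperatures came from Boltzmann fits of differential scanning fluorimetry data on E. coli-expressed, purified rice kinase domain constructs. Each 19.5 μl well contained 2 μM kinase, 100 mM potassium phosphate pH 7.5, 150 mM NaCl, 10% glycerol, 5 × SYPRO Orange and compound in DMSO. Plates were scanned from 25°C to 95°C at 0.05°C/s.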

[2] = test system: LOC_OS02G54510-cb004
Outline: as §1

[3] = test system: LOC_OS03G04050-cb001
Outline: as §1

[4] = test system: LOC_OS03G12390-cb001
Outline: as §1

[5] = test system: LOC_OS03G27990-cb004
Outline: as §1

[6] = test system: LOC_OS03G50450-cb001
Outline: as §1

[7] = test system: LOC_OS03G50810-cb003
Outline: as §1

[8] = test system: LOC_OS04G35114-cb001
Outline: as §1

[9] = test system: T1, LOC_OS04G38480-cb003
T1 sequence (whole entry): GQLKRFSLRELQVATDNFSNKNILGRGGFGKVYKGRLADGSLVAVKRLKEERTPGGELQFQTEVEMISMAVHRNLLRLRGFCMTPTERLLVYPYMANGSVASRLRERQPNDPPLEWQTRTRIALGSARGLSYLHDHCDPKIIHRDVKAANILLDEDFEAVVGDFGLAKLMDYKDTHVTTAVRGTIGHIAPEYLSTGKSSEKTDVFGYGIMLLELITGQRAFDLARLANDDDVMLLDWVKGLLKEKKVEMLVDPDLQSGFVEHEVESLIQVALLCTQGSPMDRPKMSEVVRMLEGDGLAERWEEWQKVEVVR
Outline: as §1

[10] = test system: T2, LOC_OS04G41100-cb001
T2 sequence (whole entry): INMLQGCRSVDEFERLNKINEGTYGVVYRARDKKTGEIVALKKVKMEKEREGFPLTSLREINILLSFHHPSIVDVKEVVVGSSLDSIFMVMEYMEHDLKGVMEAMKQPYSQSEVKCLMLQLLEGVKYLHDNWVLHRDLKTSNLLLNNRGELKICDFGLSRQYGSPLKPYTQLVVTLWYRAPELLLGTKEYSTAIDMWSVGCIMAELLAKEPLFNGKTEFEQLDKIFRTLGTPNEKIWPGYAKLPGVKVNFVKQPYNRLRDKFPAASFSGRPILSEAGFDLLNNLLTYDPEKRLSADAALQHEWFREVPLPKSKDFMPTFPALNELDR
Outline: as §1

CCOc1cn(-c2ccc(F)cc2C)nc1C(=O)Nc1ccc(Oc2ccnc3cc(OC)c(OC)cc23)c(F)c1
thermal shift delta Tm [1]: 1.39 °C
thermal shift delta Tm [2]: 0.07 °C
thermal shift delta Tm [3]: 0.15 °C
thermal shift delta Tm [4]: 0.26 °C
thermal shift delta Tm [5]: 0.2 °C
thermal shift delta Tm [6]: 0.09 °C
thermal shift delta Tm [7]: 1.07 °C
thermal shift delta Tm [8]: 1.9 °C
thermal shift delta Tm [9]: 2.19 °C
thermal shift delta Tm [10]: 0.88 °C

CCCNC(=O)Nc1ccc(Oc2ncnc3cc(OC)c(OC)cc23)cc1Cl
thermal shift delta Tm [1]: -0.23 °C
thermal shift delta Tm [2]: -0.21 °C
thermal shift delta Tm [3]: -0.21 °C
thermal shift delta Tm [4]: 0.74 °C
thermal shift delta Tm [5]: -0.33 °C
thermal shift delta Tm [6]: -0.08 °C
thermal shift delta Tm [7]: 0.49 °C
thermal shift delta Tm [8]: 0.48 °C
thermal shift delta Tm [9]: -0.17 °C
thermal shift delta Tm [10]: -0.34 °C

CCC(=O)Nc1cccc(Oc2nc(Nc3ccc(N4CCN(C)CC4)cc3OC)ncc2Cl)c1
thermal shift delta Tm [1]: 1.13 °C
thermal shift delta Tm [2]: -0.03 °C
thermal shift delta Tm [3]: 0.41 °C
thermal shift delta Tm [4]: 2.35 °C
thermal shift delta Tm [5]: 0.56 °C
thermal shift delta Tm [6]: 0.69 °C
thermal shift delta Tm [7]: 1.06 °C
thermal shift delta Tm [8]: 0.8 °C
thermal shift delta Tm [9]: 1.83 °C
thermal shift delta Tm [10]: 0.39 °C

CCOc1cc(C(=O)N2CCC(N3CCN(C)CC3)CC2)ccc1Nc1ncc2c(n1)N(C1CCCC1)c1ccccc1C(=O)N2C
thermal shift delta Tm [1]: 0.51 °C
thermal shift delta Tm [2]: -0.24 °C
thermal shift delta Tm [3]: 0 °C
thermal shift delta Tm [4]: -0.16 °C
thermal shift delta Tm [5]: 0.03 °C
thermal shift delta Tm [6]: 0.49 °C
thermal shift delta Tm [7]: 0.18 °C
thermal shift delta Tm [8]: 0.47 °C
thermal shift delta Tm [9]: 1.8 °C
thermal shift delta Tm [10]: 0.13 °C

COCC(=O)NC/C=C/c1ccc2ncnc(Nc3ccc(Oc4ccc(C)nc4)c(C)c3)c2c1
thermal shift delta Tm [1]: 0.33 °C
thermal shift delta Tm [2]: -0.01 °C
thermal shift delta Tm [3]: 0.28 °C
thermal shift delta Tm [4]: -0.25 °C
thermal shift delta Tm [5]: -0.01 °C
thermal shift delta Tm [6]: -0.22 °C
thermal shift delta Tm [7]: -0.16 °C
thermal shift delta Tm [8]: 1.94 °C
thermal shift delta Tm [9]: 0.14 °C
thermal shift delta Tm [10]: 0.5 °C

CN1CCN(c2ccc(C(=O)Nc3n[nH]c4ccc(Cc5cc(F)cc(F)c5)cc34)c(NC3CCOCC3)c2)CC1 [Entrectinib (RXDX-101)]
thermal shift delta Tm [1]: 8.16 °C
thermal shift delta Tm [2]: 1.58 °C
thermal shift delta Tm [3]: 0.06 °C
thermal shift delta Tm [4]: 2.99 °C
thermal shift delta Tm [5]: 0.44 °C
thermal shift delta Tm [6]: 0.86 °C
thermal shift delta Tm [7]: 7.06 °C
thermal shift delta Tm [8]: 7.44 °C
thermal shift delta Tm [9]: 2.7 °C
thermal shift delta Tm [10]: 0.77 °C

CC(C)(C)c1cnc(CSc2cnc(NC(=O)C3CCNCC3)s2)o1
thermal shift delta Tm [1]: 0.84 °C
thermal shift delta Tm [2]: 0.08 °C
thermal shift delta Tm [3]: 0.58 °C
thermal shift delta Tm [4]: 0.18 °C
thermal shift delta Tm [5]: 0.11 °C
thermal shift delta Tm [6]: 0.05 °C
thermal shift delta Tm [7]: 0.57 °C
thermal shift delta Tm [8]: 0.29 °C
thermal shift delta Tm [9]: 0.55 °C
thermal shift delta Tm [10]: 10.7 °C

COc1ccc(CC(=O)Nc2nc3c(s2)CCc2ccccc2-3)cc1OC
thermal shift delta Tm [1]: 1.49 °C
thermal shift delta Tm [2]: -0.24 °C
thermal shift delta Tm [3]: 0.51 °C
thermal shift delta Tm [4]: 0.4 °C
thermal shift delta Tm [5]: 0.36 °C
thermal shift delta Tm [6]: 0.29 °C
thermal shift delta Tm [7]: 0.43 °C
thermal shift delta Tm [8]: 0.71 °C
thermal shift delta Tm [9]: 1.33 °C
thermal shift delta Tm [10]: 0.15 °C

CN1CCN(c2ccc3nc(-c4c(N)c5c(F)cccc5[nH]c4=O)[nH]c3c2)CC1 [Dovitinib (TKI-258) Dilactic Acid]
thermal shift delta Tm [1]: 16.3 °C
thermal shift delta Tm [2]: 1.95 °C
thermal shift delta Tm [3]: 0.96 °C
thermal shift delta Tm [4]: 4.57 °C
thermal shift delta Tm [5]: 8.19 °C
thermal shift delta Tm [6]: 5.49 °C
thermal shift delta Tm [7]: 1.54 °C
thermal shift delta Tm [8]: 9.41 °C
thermal shift delta Tm [9]: 1.48 °C
thermal shift delta Tm [10]: 0.82 °C

COc1ccc(COc2cc3oc(=O)c4cc(C(C)O)ccc4c3cc2OC)cc1 (stereo not given) [Palomid 529 (P529)]
thermal shift delta Tm [1]: -0.8 °C
thermal shift delta Tm [2]: 0.29 °C
thermal shift delta Tm [3]: 0.37 °C
thermal shift delta Tm [4]: -0.47 °C
thermal shift delta Tm [5]: 0.35 °C
thermal shift delta Tm [6]: 0.19 °C
thermal shift delta Tm [7]: 0.52 °C
thermal shift delta Tm [8]: 0.78 °C
thermal shift delta Tm [9]: 1.4 °C
thermal shift delta Tm [10]: 0.32 °C
